From PubChem BioAssay (NCATS)
A number with no mark means an inactive call. Records with an inconclusive call do not appear. Calls of active or inactive are those of the source.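 How the source made its calls, unless noted: active means compounds whose dose series gives a full or clear partial fitted curve of increased nuclear translocation; inconclusive means weak partial curve or effect only at the top dose; inactive means no dose-dependent translocation response.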

Biological target: Glucocorticoid receptor (Homo sapiens) (UniProt P04150)
Sequence (P04150 whole entry, looked up): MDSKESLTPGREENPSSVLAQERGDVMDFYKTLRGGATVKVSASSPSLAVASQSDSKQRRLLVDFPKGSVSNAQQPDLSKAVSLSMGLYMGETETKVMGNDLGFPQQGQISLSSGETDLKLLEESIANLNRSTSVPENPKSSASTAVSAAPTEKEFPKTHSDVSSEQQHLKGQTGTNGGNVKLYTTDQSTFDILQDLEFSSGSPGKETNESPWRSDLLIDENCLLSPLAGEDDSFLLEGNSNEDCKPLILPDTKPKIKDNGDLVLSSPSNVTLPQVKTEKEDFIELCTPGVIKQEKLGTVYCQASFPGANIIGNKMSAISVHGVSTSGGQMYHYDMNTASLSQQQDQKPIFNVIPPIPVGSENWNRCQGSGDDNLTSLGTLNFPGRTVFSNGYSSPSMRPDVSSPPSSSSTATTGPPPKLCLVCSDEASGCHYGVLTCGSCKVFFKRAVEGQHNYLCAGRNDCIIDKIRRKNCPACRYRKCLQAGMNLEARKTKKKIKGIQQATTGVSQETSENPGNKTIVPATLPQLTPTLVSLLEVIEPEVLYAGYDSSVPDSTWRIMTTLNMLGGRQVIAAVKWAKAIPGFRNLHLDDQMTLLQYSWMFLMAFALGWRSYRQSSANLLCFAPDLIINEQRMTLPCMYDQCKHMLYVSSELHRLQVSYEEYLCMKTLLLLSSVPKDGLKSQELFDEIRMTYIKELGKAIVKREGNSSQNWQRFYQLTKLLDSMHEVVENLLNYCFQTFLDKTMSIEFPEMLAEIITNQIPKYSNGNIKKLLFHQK
Experiment: GR-GFP Redistribution (AID 450); further: potency means the concentration at half of the fitted maximal effect
Conditions: U2OS GR-GFP nuclear translocation, laser cytometry, 2 h; series mostly up to 20.6 µM; translocation activation: at the top concentration

Row | SMILES | Potency
1 | N#CC1=C(SCC(=O)c2ccc(Cl)cc2)NC2=C(C(=O)CCC2)C1c1ccco1 (stereo not given) | > 20.6 µM
2 | CN(Cc1ccccc1)c1ncnc2ccc(Br)cc12 | > 20.6 µM
3 | COc1ccccc1C(=O)NC(=Nc1nc2ccccc2o1)NC(=O)c1ccccc1OC | > 20.6 µM
4 | Cc1ccc(N2CC(C(=O)Nc3ccc(N(C)C)cc3)CC2=O)cc1C (stereo not given) | > 20.6 µM
5 | CC(=Nc1cccc(O)c1)c1sc2ccccc2c1O | > 20.6 µM
6 | Cc1ccc(NC(=O)CSC2=C(C#N)C(c3ccc4c(c3)OCO4)CC(=O)N2)cc1C (stereo not given) | > 20.6 µM
7 | O=C(Oc1oc(-c2ccco2)nc1C=Nc1ccccc1)c1ccco1 | > 20.6 µM
8 | O=C(COc1ccc(-c2nnc(N3CCCCC3)c3ccccc23)cc1)N1CCCCC1 | > 20.6 µM
9 | C#CCSC1=C(C#N)C(c2cccs2)C(C(=O)OCC)=C(C)N1 (stereo not given) | > 20.6 µM
10 | COc1ccc(NC(=O)CSC2=C(C#N)C(c3ccco3)C3=C(CCCC3=O)N2)c(OC)c1 (stereo not given) | > 20.6 µM
11 | CCOC(=O)CSc1nc(N)c(C(=O)Nc2ccc(N(C)C)cc2)s1 | > 20.6 µM
12 | OC1(C2(O)CC(c3ccccc3)ON2)CCCCC1 (stereo not given) | > 20.6 µM
13 | CSc1nc(N)c(C#N)c(-c2ccccc2Cl)c1C#N | > 20.6 µM
14 | CCOC(=O)c1cc2c(=O)n3cccc(C)c3nc2n(C)c1=N | > 20.6 µM
15 | CCSc1nc(N)c(C#N)c(-c2ccccc2Cl)c1C#N | > 20.6 µM
16 | COc1ccc(C(=O)CSC2=C(C#N)C3(CCCCC3)C(C#N)=C(N)N2)cc1 | > 20.6 µM
17 | O=C(Oc1oc(-c2ccco2)nc1C=Nc1ccccc1)c1ccoc1 | > 20.6 µM

Row | SMILES | Potency
18 | CN(C)c1ccc(NC(=O)c2sc(SCC(=O)Nc3nccs3)nc2N)cc1 | > 20.6 µM
19 | Cc1cc(-c2cc(-c3ccc(Cl)cc3)nc(N)c2C#N)co1 | > 20.6 µM
20 | Cc1c(NC(=O)c2coc(=O)c(Br)c2)c(=O)n(-c2ccccc2)n1C | > 20.6 µM
21 | COCCCNc1nc2c(c(=O)[nH]c(=O)n2C)n1CC(O)COc1ccccc1 (stereo not given) | > 20.6 µM
22 | CCCc1cc(-n2ccnc2C)n2c(nc3ccccc32)c1C#N | > 20.6 µM
23 | CN1CCc2cc(O)c(O)cc2[C@H](c2ccccc2)C1 | > 46 µM
24 | COc1ccccc1-c1nn2c(-c3ccc(C(C)(C)C)cc3)nnc2s1 | > 20.6 µM
25 | CC1(C)Cc2c(C#N)c(OCC(=O)c3ccc(Cl)cc3)nc(-c3ccoc3)c2CO1 | > 20.6 µM
26 | COc1cccc(OCCN2CCN(c3ncnc4c3cnn4-c3ccccc3)CC2)c1 | > 20.6 µM
27 | Nc1ncnc2c1ncn2[C@@H]1O[C@@H](CO)[C@H](O)[C@@H]1O | > 46 µM
28 | Cc1cc(C)c(-n2c(O)c(C=NCCN3CCOCC3)c(=O)[nH]c2=O)c(C)c1 | > 20.6 µM
29 | Cc1nc2sc3c(NCc4ccco4)ncnc3c2c2c1COC(C)(C)C2 | > 20.6 µM
30 | C=CCn1c(N)c(C(=O)Nc2ccccc2)c2nc3ccccc3nc21 | > 20.6 µM
31 | COc1ccc(-c2nnc3sc(-c4ccccc4OC)nn23)cc1 | > 20.6 µM
32 | OCCNc1ncnc2c1c(-c1ccccc1)c(-c1ccccc1)n2Cc1ccco1 | > 20.6 µM
33 | CCOC(=O)c1c(-c2cccs2)csc1NC(=O)c1ccncc1 | > 20.6 µM

Biological target: Mitogen-activated protein kinase 10 (Mus musculus) (UniProt Q61831)
Experiment: JNK3 AlphaScreen Assay (AID 530; active means well fitted curve in either direction with a large enough effect, not every such curve was filed as active;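 further: kinase came from lysate of stimulated human HepG2 cells; signal reports phosphorylation of biotinylated GST-cJun 1-79 at Ser73 with 10 µM ATP; on the % scale 0 is the no-effect control and ±100 the full control effect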)
Conditions: JNK3 lysate, c-Jun phosphorylation; series mostly up to 57.1 µM; activity change, negative = inhibition: at the top concentration
Summary of the method: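 Kinase buffer: 20 mM Tris-HCl pH 7.6, 10 mM MgCl2, 1 mM DTT, 0.1 mM Na3VO4, 0.01% Tween-20; ATP 10 uM. Substrate biotin-GST-cJun(1-79), enzyme from activated HepG2 lysates. Detection by Ser73 phospho-antibody AlphaScreen.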

Row | SMILES | activity change, negative = inhibition
34 | COc1cc([C@H]2c3cc4c(cc3[C@@H](O[C@H]3O[C@H]5CO[C@@H](C)O[C@H]5[C@@H](O)[C@@H]3O)[C@@H]3COC(=O)[C@H]23)OCO4)cc(OC)c1O | 2.51% [at 25.6 µM]
35 | CN1CCc2cc(O)c(O)cc2[C@H](c2ccccc2)C1 | -18.5%
36 | Nc1ncnc2c1ncn2[C@@H]1O[C@@H](CO)[C@H](O)[C@@H]1O | 12.9%

Tested on: not listed separately
Experiment: qHTS Assay for Identification of Small Molecule Agonists for Hypoxia Response Element Signaling Pathway (AID 914; active means well fitted activation curve with a large enough effect in the signal ratio, with a control signal flat, not every such curve was filed as active; the % refers to the signal ratio; further: potency means the concentration at half of the fitted maximal effect; on activation: % of control where 0% means no effect)
Conditions: ME-180 (cervical carcinoma) HRE-bla reporter, beta-lactamase ratio, CoCl2, 17 h; activation: hits give high values
Summary of the method: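 HRE-bla ME-180 cells, overnight plating in Opti-MEM with 0.5% dialyzed FBS; cpd titration + EC50 CoCl2, 17 h, 37 degrees Celsius; CCF4 2.5 h RT; 460/530 nm ratio; AC50.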

Row | SMILES | activation | Potency
37 | COc1ccc(NC(=O)CSC2=C(C#N)C(c3ccco3)C3=C(CCCC3=O)N2)c(OC)c1 (stereo not given) | -27.4% | –
38 | OC1(C2(O)CC(c3ccccc3)ON2)CCCCC1 (stereo not given) | -4.48% | –
39 | CCOC(=O)c1cc2c(=O)n3cccc(C)c3nc2n(C)c1=N | – | 6.31 µM (active)
40 | Cc1cc(-c2cc(-c3ccc(Cl)cc3)nc(N)c2C#N)co1 | – | 7.94 µM (active)
41 | COCCCNc1nc2c(c(=O)[nH]c(=O)n2C)n1CC(O)COc1ccccc1 (stereo not given) | -6.56% | –
42 | CCOC(=O)C1/C(=N\O)CC(C)(O)C(C(=O)OCC)C1c1ccc(OC)c(OC)c1 (stereo not given) | – | 0.794 µM (active)
43 | Cc1cc(C)c(-n2c(O)c(C=NCCN3CCOCC3)c(=O)[nH]c2=O)c(C)c1 | -6.53% | –
44 | C=CCn1c(N)c(C(=O)Nc2ccccc2)c2nc3ccccc3nc21 | – | 5.01 µM (active)
45 | CCOC(=O)c1c(-c2cccs2)csc1NC(=O)c1ccncc1 | – | 6.31 µM (active)
